Consider 36 compounds from PubChem BioAssay AID1259245 (Vanderbilt High Throughput Screening Facility, 2017).

About 1,400 (3.5%) of roughly 40,000 compounds were called active.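 How the source made its calls: active means any of four per-well response measures lying three or more SD from its plate-wide compound average, in either direction; inactive means the rest, inconclusive results apart.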 For the sample, actives were picked, then their nearest neighbours and some compounds at random.

The target of the assay is Voltage-dependent calcium channel gamma-2 subunit (Mus musculus) + Glutamate receptor 2 (Rattus norvegicus) (UniProt O88602+P19491). Description: AMPAR-TARP gamma-2 complex positive or negative modulation – cell-based, membrane potential dye, primary screen (AID 1259245). Conditions: HEK293 GluA2+stargazin, membrane potential dye (FDSS), glutamate EC50, at 30 µM, hits were called plate by plate, in both directions; compound max-min signal: compound-alone response (agonism); glutamate slope, % of max: measured here: glutamate response slope, % max.
Chain of Voltage-dependent calcium channel gamma-2 subunit (Mus musculus) + Glutamate receptor 2 (Rattus norvegicus) (O88602 whole entry, looked up): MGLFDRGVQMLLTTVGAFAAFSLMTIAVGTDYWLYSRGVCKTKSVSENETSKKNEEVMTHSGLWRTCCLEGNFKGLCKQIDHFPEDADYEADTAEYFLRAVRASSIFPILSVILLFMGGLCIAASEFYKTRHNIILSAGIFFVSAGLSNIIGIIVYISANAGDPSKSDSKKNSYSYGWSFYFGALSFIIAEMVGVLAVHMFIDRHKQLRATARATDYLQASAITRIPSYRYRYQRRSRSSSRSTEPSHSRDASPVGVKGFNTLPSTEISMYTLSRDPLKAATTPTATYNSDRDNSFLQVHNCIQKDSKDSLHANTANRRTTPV
Chain of Voltage-dependent calcium channel gamma-2 subunit (Mus musculus) + Glutamate receptor 2 (Rattus norvegicus) (P19491 whole entry, looked up): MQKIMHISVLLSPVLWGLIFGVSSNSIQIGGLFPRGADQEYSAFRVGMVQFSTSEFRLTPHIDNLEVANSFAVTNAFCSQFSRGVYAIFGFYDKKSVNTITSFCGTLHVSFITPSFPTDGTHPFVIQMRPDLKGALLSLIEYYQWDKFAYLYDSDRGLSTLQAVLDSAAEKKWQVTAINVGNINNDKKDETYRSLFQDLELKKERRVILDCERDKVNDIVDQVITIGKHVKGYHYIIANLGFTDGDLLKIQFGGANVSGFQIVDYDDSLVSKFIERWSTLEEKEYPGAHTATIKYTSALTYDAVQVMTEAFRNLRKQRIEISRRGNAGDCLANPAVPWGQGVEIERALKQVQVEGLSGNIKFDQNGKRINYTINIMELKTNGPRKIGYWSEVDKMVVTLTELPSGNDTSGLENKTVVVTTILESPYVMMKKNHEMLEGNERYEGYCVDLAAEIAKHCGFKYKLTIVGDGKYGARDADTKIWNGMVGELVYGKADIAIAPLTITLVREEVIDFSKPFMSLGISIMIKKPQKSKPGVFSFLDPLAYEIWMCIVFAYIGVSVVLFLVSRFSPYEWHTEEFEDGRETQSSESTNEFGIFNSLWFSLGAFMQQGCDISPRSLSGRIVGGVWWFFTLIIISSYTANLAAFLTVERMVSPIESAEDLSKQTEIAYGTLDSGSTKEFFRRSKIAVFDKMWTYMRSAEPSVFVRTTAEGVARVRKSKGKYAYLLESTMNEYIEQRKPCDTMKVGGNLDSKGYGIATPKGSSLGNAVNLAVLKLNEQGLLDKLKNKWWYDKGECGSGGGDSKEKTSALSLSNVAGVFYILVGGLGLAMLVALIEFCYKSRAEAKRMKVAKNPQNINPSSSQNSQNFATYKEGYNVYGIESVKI
Regarding `CCN1C(SCC(=O)Nc2cccc(Cl)c2)=NS(=O)(=O)c2ccccc21`, the compound max-min signal was 0.0878; the glutamate response, % of max is 38% (inactive); the glutamate slope, % of max was 62%.

`Cc1cc(S(=O)(=O)NCCn2nc(-c3ccc(F)cc3)ccc2=O)ccc1F`: the compound max-min signal was determined as 0.0676; the glutamate response, % of max was 28.5% (inactive); the glutamate slope, % of max turned out to be 55.6%.

In the case of `CSc1ccccc1C(=O)NCC(C)(O)C1CC1` (stereo not drawn), the compound max-min signal amounted to 0.0943; the glutamate response, % of max is 38.3% (inactive); the glutamate slope, % of max stood at 57.1%.

Regarding `COc1ccc([N+](=O)[O-])cc1NC(=O)c1ccno1`, the compound max-min signal was found to be 0.13; the glutamate response, % of max is 15.2% (inactive); the glutamate slope, % of max was 32.1%.

Regarding `CCc1cccc(CC)c1NC(=O)Cn1nc(-c2ccco2)c2sc(N3CCCCC3)nc2c1=O`, the compound max-min signal amounted to 0.0682; the glutamate response, % of max is 31.2% (inactive); the glutamate slope, % of max was 54.8%.

`Cc1ccc(F)cc1NC(=O)CSc1ncc(S(=O)(=O)c2ccc(Cl)s2)c(N)n1`: the compound max-min signal came to 0.162; the glutamate response, % of max was 28.9% (inactive); the glutamate slope, % of max came out at 52.4%.

As to `CN(C)S(=O)(=O)NCC#CCN1CCc2ccccc2C1`, the compound max-min signal is 0.0659; the glutamate response, % of max was 38.5% (inactive); the glutamate slope, % of max was 57.8%.

Regarding `CCn1nnc2c(N3CCN(CC(=O)Nc4c(C)cc(C)cc4C)CC3)ncnc21`, the compound max-min signal came out at 0.0423; the glutamate response, % of max was 21.5% (inactive); the glutamate slope, % of max is 39.9%.

For the compound `CCOc1ccc(-c2cc(=O)n(CCCC(=O)Nc3cc(C)ns3)cn2)cc1`, the compound max-min signal was 0.074; the glutamate response, % of max is -0.752% (active); the glutamate slope, % of max was 5.34%.

On to `O=C(CCCc1ccccc1)N1CCN(c2ccc3nnc(-c4ccco4)n3n2)CC1`, for which the compound max-min signal stood at 0.203; the glutamate response, % of max was 48.1% (inactive); the glutamate slope, % of max is 68.2%.

On to `COc1cc(NC(=O)CSC2=NC3(CCCC3)N=C2c2ccccc2)cc(OC)c1`, for which the compound max-min signal worked out at 0.0812; the glutamate response, % of max was 57.8% (active); the glutamate slope, % of max amounted to 80.4%.

With `O=S(=O)(c1ccccc1)N1CCN(Cc2nnnn2-c2ccc(F)cc2)CC1`, the compound max-min signal came to 0.0497; the glutamate response, % of max was 29.1% (inactive); the glutamate slope, % of max was 63.3%.

In the case of `Cc1cc(C)c(NC(=O)CN2CCN(c3nccn3-c3ccccc3F)CC2)c(C)c1`, the compound max-min signal came to 0.0429; the glutamate response, % of max was 8.38% (inactive); the glutamate slope, % of max stood at 22.6%.

On to `CN(C)S(=O)(=O)c1ccc(C(=O)Nc2ccc3c(c2)N(C(=O)c2ccco2)CC3)cc1`, for which the compound max-min signal amounted to 0.176; the glutamate response, % of max is 45.9% (inactive); the glutamate slope, % of max amounted to 62.8%.

`Cc1ccc2cc(CNc3ccccc3)c(=O)n(CC(=O)Nc3ccccc3C)c2c1`: the compound max-min signal was 0.0993; the glutamate response, % of max was 29.6% (inactive); the glutamate slope, % of max stood at 44.3%.

Take `CCOC(=O)N1CCc2c(sc(NC(=O)c3ccccc3Cl)c2-c2nc3ccccc3s2)C1`: the compound max-min signal came out at 0.11; the glutamate response, % of max is 43.3% (inactive); the glutamate slope, % of max stood at 61.3%.

Take `Cc1cc(C)n(CCNC(=O)c2nc(-c3cnccn3)no2)n1`: the compound max-min signal was 0.147; the glutamate response, % of max was 48.6% (inactive); the glutamate slope, % of max stood at 86.3%.

As to `O=C(Nc1c2c(nn1-c1ccc(F)cc1)CSC2)C(=O)N1CCCCCC1`, the compound max-min signal was determined as 0.071; the glutamate response, % of max is 32% (active); the glutamate slope, % of max was determined as 43.4%.

For the compound `O=C(CSc1ccc(NC(=O)c2ccco2)nn1)Nc1ccc(OC(F)(F)F)cc1`, the compound max-min signal was found to be 0.106; the glutamate response, % of max is 19.5% (inactive); the glutamate slope, % of max is 37.1%.

Regarding `Cc1cc(C)c2c(n1)sc1c(=O)n(CC(=O)Nc3ccc(F)cc3F)cnc12`, the compound max-min signal was found to be 0.126; the glutamate response, % of max is 45.2% (inactive); the glutamate slope, % of max came to 70.3%.

For the compound `COc1ccccc1NC(=O)Cn1cc(-c2nnc(-c3ccco3)o2)c2ccccc21`, the compound max-min signal is 0.137; the glutamate response, % of max is 42.8% (inactive); the glutamate slope, % of max was found to be 63.9%.

Regarding `COc1ccccc1CCNC(=O)C(=O)Nc1cc([N+](=O)[O-])ccc1C`, the compound max-min signal was 0.125; the glutamate response, % of max was 47.7% (inactive); the glutamate slope, % of max worked out at 62.3%.

Take `CCSc1ccccc1C(=O)N1CCN(c2ccc(-c3ccccn3)nn2)CC1`: the compound max-min signal came to 0.198; the glutamate response, % of max is 34.1% (active); the glutamate slope, % of max amounted to 45%.

As for `COc1cc(OC)cc(C(=O)Nc2nnc(-c3cc(OC)c(OC)c(OC)c3)o2)c1`, the compound max-min signal is 0.259; the glutamate response, % of max is 56.5% (active); the glutamate slope, % of max came out at 83.8%.

As for `CC(=O)c1ccc(NC(=O)CSc2ccc(NC(=O)c3ccco3)nn2)cc1`, the compound max-min signal is 0.0373; the glutamate response, % of max is 24.5% (active); the glutamate slope, % of max came to 47%.

For `CC1CCN(C(=O)C(=O)Nc2c3c(nn2-c2ccc(F)cc2)CSC3)CC1`, the compound max-min signal stood at 0.0271; the glutamate response, % of max is 24.1% (inactive); the glutamate slope, % of max worked out at 44.2%.

`CC(=O)c1sc(NC(=O)C2CCCN(S(C)(=O)=O)C2)nc1-c1ccccc1` (stereo not drawn): the compound max-min signal was determined as 0.126; the glutamate response, % of max was 21.7% (inactive); the glutamate slope, % of max turned out to be 40.2%.

In the case of `Cc1cc(S(=O)(=O)NCC(O)c2ccc(C(F)(F)F)cc2)ccc1F` (stereo not drawn), the compound max-min signal is 0.256; the glutamate response, % of max was 28.2% (active); the glutamate slope, % of max is 41.3%.

For the compound `COc1ccc(OC)c2sc(N(CCN3CCOCC3)C(=O)c3cccc(F)c3)nc12`, the compound max-min signal worked out at 0.177; the glutamate response, % of max was 47.1% (inactive); the glutamate slope, % of max was found to be 60.4%.

Consider `Cc1ccc(N2CCN(C(=O)COc3nccc(C)n3)CC2)nn1`, for which the compound max-min signal was 0.0842; the glutamate response, % of max was 38.9% (inactive); the glutamate slope, % of max stood at 61.3%.

Regarding `Cn1nnc2c(N(CCc3ccccc3)Cc3ccccc3)ncnc21`, the compound max-min signal worked out at 0.0947; the glutamate response, % of max is 34% (inactive); the glutamate slope, % of max was determined as 57.6%.

In the case of `O=C(NCCn1ncc2c(N3CCOCC3)ncnc21)c1ccc2c(c1)OCO2`, the compound max-min signal is 0.0657; the glutamate response, % of max was 28.9% (inactive); the glutamate slope, % of max was found to be 49.6%.

Take `O=C(Nc1ccc(N2CCCS2(=O)=O)cc1)c1ccc([N+](=O)[O-])cc1`: the compound max-min signal was determined as 0.0338; the glutamate response, % of max is 28.1% (inactive); the glutamate slope, % of max amounted to 51.8%.

Turning to `COc1ccc(-c2ccc(=O)n(CCCC(=O)Nc3ccccc3-c3ccccc3)n2)cc1`, the compound max-min signal was 0.0404; the glutamate response, % of max was 21.1% (inactive); the glutamate slope, % of max was 39%.

On to `O=C(CCCS(=O)(=O)c1ccc(F)cc1)Nc1cccc2c1C(=O)NC2=O`, for which the compound max-min signal is 0.0985; the glutamate response, % of max is 41.1% (inactive); the glutamate slope, % of max was determined as 66.5%.

With `CCS(=O)(=O)N1CCCc2ccc(NS(=O)(=O)c3cc(C)c(C)cc3OC)cc21`, the compound max-min signal was 0.0618; the glutamate response, % of max was 43.6% (inactive); the glutamate slope, % of max came to 69.1%.
